Rows were chosen to be rich in hits. Some 2.4% of all compounds tested hit in one or more screens of this group.
D2 PAM-1: Beta-Arrestin HTS for Positive Allosteric Modulators of the Human D2 Dopamine Receptor: Potentiators; D(2) dopamine receptor (Homo sapiens), P14416; DiscoveRx D2 beta-arrestin cells, luminescence, 90 min; 100% = 57 uM dopamine signal; potentiation, % (no concentration beside the values); hit rate 0.23% among 360,000; AID 624464, 2012; in the data active = potentiation above about 50%; inconclusive = mostly about 30% to 49%
Target sequence (P14416 whole entry, looked up): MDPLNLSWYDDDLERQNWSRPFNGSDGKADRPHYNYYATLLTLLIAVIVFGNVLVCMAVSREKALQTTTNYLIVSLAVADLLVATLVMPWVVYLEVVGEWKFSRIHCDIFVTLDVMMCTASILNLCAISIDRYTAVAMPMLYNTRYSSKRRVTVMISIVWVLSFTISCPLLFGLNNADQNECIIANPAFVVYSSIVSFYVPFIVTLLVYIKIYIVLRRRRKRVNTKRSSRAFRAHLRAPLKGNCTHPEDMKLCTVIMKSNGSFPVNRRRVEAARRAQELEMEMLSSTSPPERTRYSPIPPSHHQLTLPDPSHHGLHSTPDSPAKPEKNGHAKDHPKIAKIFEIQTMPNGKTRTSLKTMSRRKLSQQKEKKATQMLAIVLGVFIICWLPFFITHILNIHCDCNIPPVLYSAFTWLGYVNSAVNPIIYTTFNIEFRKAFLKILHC
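PathHunter D2 cells, attached overnight at 37 deg C, received compound in DMSO plus dopamine at EC20 (50 nM final) for 90 min at 37 deg C. Beta-arrestin recruitment was read as luminescence after 1 h with detection reagent at ambient temperature.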
D2 ag-1: Beta-Arrestin HTS for Positive Allosteric Modulators of the Human D2 Dopamine Receptor: Agonists; D(2) dopamine receptor (Homo sapiens), P14416; DiscoveRx PathHunter D2 beta-arrestin, luminescence, 90 min; 100% = 57 uM dopamine signal; activation, % (no concentration beside the values); hit rate 0.084% among 360,000; in the data active = activation above about 40%; inconclusive = between about 15% and that limit
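DiscoveRx PathHunter D2 beta-arrestin cells (2,100/well) attached overnight, then compound-stimulated 90 min at 37 C in HBSS/10 mM HEPES/0.1% Tween-20 buffer; beta-galactosidase complementation read by luminescence after 1 h at ambient temperature. Dopamine 57 uM final (EC100) as control.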
D2 PAM-2: HTS Assay for Positive Allosteric Modulators of the Human D2 Dopamine Receptor: Primary Screen for Potentiators; hit rate 0.34% among 340,000; D(2) dopamine receptor (Homo sapiens), P14416; potentiation, % at 10 µM; HEK293 T-REx D2, calcium flux, EC20 dopamine potentiation;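 active = potentiation over 3 SD above the plate norm, cut at about 30% in these data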
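Primary screen. Calcium kinetics in induced HEK293 T-REx D2 cells: compound pre-addition 180 s, EC20 dopamine, 180 s more.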
D2 ag-2: HTS Assay for Allosteric Agonists of the Human D2 Dopamine Receptor: Primary Screen for Agonists; activation, % at 2 µM; AID 485358, 2010; hit rate 0.53% among 340,000; HEK293 T-REx D2 cells, calcium flux agonist mode; D(2) dopamine receptor (Homo sapiens), P14416;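 active = activation over 3 SD above normal in the single-dose calcium agonist read, cut at about 30% in these data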
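HEK293 Trex D2 cells, tetracycline-induced, o/n 30 C 5% CO2; no-wash Ca dye, RT 30–90 min; 10-cycle baseline, 23 nl cpd added, kinetic Ca read 180 s; agonist hits = positive Ca response.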
D2 antag: HTS Assay for Allosteric Antagonists of the Human D2 Dopamine Receptor: Primary Screen for Antagonists; D(2) dopamine receptor (Homo sapiens), P14416; HEK293 TREx D2 cells, calcium flux, dopamine EC80; inhibition, % at 10 µM; hit rate 2% among 340,000; in the data active = inhibition above about 30%; inactive = below that, where a call was filed
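Tetracycline-induced HEK293 TREx cells expressing D2 receptor forced-coupled to calcium signalling, loaded with no-wash calcium dye. Compounds added and calcium flux read 180 s, then dopamine added at EC80 and read a further 180 s.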
A number is an active result; - = inactive; ? = inconclusive; . = not tested or not shown.

SMILES	D2 PAM-1	D2 ag-1	D2 PAM-2	D2 ag-2	D2 antag
COc1cccc(C(=O)NCc2cn3cccc(C)c3n2)c1	.	.	-	-	.
CSC1=C(C#N)C(c2ccccc2)C(C(C)=O)=C(C)N1 (configuration not stated)	-	-	-	-	-
Cc1ccc2c(=O)cc(C(=O)Nc3sc4c(c3C(=O)NCC3CCCO3)CCC4)oc2c1 (configuration not stated)	.	.	-	-	.
O=C(c1ccc2c(c1)OCCO2)N1CCN(Cc2c(F)cccc2Cl)CC1	-	-	-	-	-
COc1ccc(-c2noc(CCC(=O)NCCCN3CCN(c4ccccc4F)CC3)n2)cc1	-	-	-	-	84
Cc1ccc(C(=O)Nc2ccc(C(F)(F)F)n(C)c2=O)cc1	-	-	32	-	-
CC(C)COC(=O)n1c(SCC(N)=O)nc2ccccc21	-	-	-	-	-
CC(C)(C)c1ccc(C(=O)CSc2n[nH]c(=O)[nH]c2=O)cc1	-	-	-	-	30.7
Cc1ncc([N+](=O)[O-])n1Cc1cccc2ccccc12	-	-	-	-	-
CCN1C(=O)CC(Sc2ccccc2C(=O)O)C1=O (configuration not stated)	-	-	-	-	-
COc1ccccc1N1CCN(Cc2nc(-c3ccc(F)cc3)oc2C)CC1	-	-	-	-	80
Cc1ccc(OCCCCN(C)Cc2ccccc2)c(Br)c1	-	-	-	-	-
Cc1cccc(NS(=O)(=O)c2cc3c(cc2C)n(C)c(=O)c(=O)n3C)c1	-	-	-	36	-
CCc1ccccc1NC(=O)c1ccc2c(SCC(=O)O)c3c(nc2c1)CCC3	.	.	-	-	.
Cc1ccc(C)c(N2CCN(CCCNC(=O)Cn3cc4c(n3)CCCCC4)CC2)c1	-	-	-	-	65.0
COC(=O)c1cc(S(=O)(=O)N2CCC(c3ccccc3)C2)c[nH]1 (configuration not stated)	-	-	-	-	-
N#Cc1c(N)[nH]c2ccc(Sc3ccccc3)cc12	-	-	.	.	.
Clc1cccc(OCCCN2CCCC2)c1Cl	-	-	-	-	52
CCCCOc1ccc(S(=O)(=O)NNC(=O)c2cc3ccccc3o2)cc1	-	-	-	-	44.2
CCc1cccc(NC(=O)COC(=O)/C=C/c2cccs2)c1	-	-	-	-	31
C/C=C(/C)C(=O)Nc1cccc(C2=NOC3(C2)C[C@@H](C(N)=O)N(C(=O)CC(c2ccccc2)c2ccccc2)C3)c1 (some centres not stated)	-	-	37	-	32
CN(C)c1ccc(/C=C/C(=O)c2ccc(O)cc2)cc1	-	-	.	.	.
O=C(/C=C/c1ccc(Cl)c(Cl)c1)NC1=NCCS1	-	-	-	-	-
CN(CC(=O)Nc1ccccc1Cl)C(=O)COC(=O)c1nc(Cl)ccc1Cl	-	-	-	-	-
C[C@H](NC(=O)c1ccccc1)C(=O)N1CCN(c2ccccc2)CC1	-	-	-	-	30.4
SMILES	D2 PAM-1	D2 ag-1	D2 PAM-2	D2 ag-2	D2 antag
CC(C)CCOP(=O)(c1ccc(N(C)C)cc1)C(O)c1ccccc1F (configuration not stated)	-	-	-	.	.
Cn1c(SCC(=O)Nc2ccc3c(c2)CCC3)nnc1C1CC1	-	-	-	-	-
O=C(O)c1cccc(N/N=C/c2cccc3ccccc23)c1	-	-	47	-	-
O=C(CCCN1CCC(C(=O)c2ccc(F)cc2)CC1)c1ccc(F)cc1	-	-	-	-	71.5
O=C(COC(=O)/C=C/c1cccs1)Nc1ccc(F)cc1	-	-	-	-	-
NNC(=O)/C(=C\c1cccs1)NC(=O)c1ccccc1	-	-	-	-	31
Cn1c(SCc2ccccc2)nnc1-c1cnccn1	-	-	-	-	37.1
COc1ccc(C(=O)COC(=O)c2cc(-c3cccs3)nc3ccccc23)cc1	.	.	-	-	.
